Results as given in article PMC11006913.

These sequences were tested against HOXC10 (Homo sapiens, UniProt Q9NYD6 254-340, K271E) (assay: PBM; 200 nM protein, PBS). Details: dsDNA, one strand shown.
HOXC10, sequence (Q9NYD6 254-340 K271E): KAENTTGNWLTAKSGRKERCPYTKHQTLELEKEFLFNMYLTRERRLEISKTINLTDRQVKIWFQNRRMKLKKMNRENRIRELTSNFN

Sequence | binding signal
GTCATAAA | 12.4 upbm affinity estimate (log intensity, higher = more binding, comparable within an allelic series)
ATCGTTAA | 12.1 upbm affinity estimate (log intensity, higher = more binding, comparable within an allelic series)
GTCGTTAA | 12.4 upbm affinity estimate (log intensity, higher = more binding, comparable within an allelic series)
TCGTAAAA | 12.3 upbm affinity estimate (log intensity, higher = more binding, comparable within an allelic series)
TCATAAAA | 12.3 upbm affinity estimate (log intensity, higher = more binding, comparable within an allelic series)
CTCGTAAA | 11.9 upbm affinity estimate (log intensity, higher = more binding, comparable within an allelic series)
CATTAAAA | 11.8 upbm affinity estimate (log intensity, higher = more binding, comparable within an allelic series)
CCATAAAA | 12.5 upbm affinity estimate (log intensity, higher = more binding, comparable within an allelic series)
CATTAAAC | 11.9 upbm affinity estimate (log intensity, higher = more binding, comparable within an allelic series)
CATAAAAG | 11.8 upbm affinity estimate (log intensity, higher = more binding, comparable within an allelic series)
AATTTTAT | 11.7 upbm affinity estimate (log intensity, higher = more binding, comparable within an allelic series)
ACCATAAA | 11.5 upbm affinity estimate (log intensity, higher = more binding, comparable within an allelic series)
ATAATAAA | 11.9 upbm affinity estimate (log intensity, higher = more binding, comparable within an allelic series)
CATAAAAC | 11.9 upbm affinity estimate (log intensity, higher = more binding, comparable within an allelic series)
ATTTATGA | 11.7 upbm affinity estimate (log intensity, higher = more binding, comparable within an allelic series)
TCGTTAAA | 12.1 upbm affinity estimate (log intensity, higher = more binding, comparable within an allelic series)
TAATAAAA | 12.5 upbm affinity estimate (log intensity, higher = more binding, comparable within an allelic series)
ACTATAAA | 11.4 upbm affinity estimate (log intensity, higher = more binding, comparable within an allelic series)
CATAAAAA | 12 upbm affinity estimate (log intensity, higher = more binding, comparable within an allelic series)

What follows are sequences tested against HOXD13 (Homo sapiens, UniProt P35453 263-343, T313A) (assay: PBM; 200 nM protein, PBS). Details: dsDNA, one strand shown.
HOXD13, sequence (P35453 263-343 T313A): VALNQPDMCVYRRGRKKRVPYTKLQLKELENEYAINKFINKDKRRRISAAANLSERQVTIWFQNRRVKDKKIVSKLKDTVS

Sequence | binding signal
ATCGTAAA | 11.8 upbm affinity estimate (log intensity, higher = more binding, comparable within an allelic series)
GTCGTAAA | 11.9 upbm affinity estimate (log intensity, higher = more binding, comparable within an allelic series)
GCTATAAA | 11.7 upbm affinity estimate (log intensity, higher = more binding, comparable within an allelic series)
CTCATAAA | 12.2 upbm affinity estimate (log intensity, higher = more binding, comparable within an allelic series)
CTATTAAA | 11.9 upbm affinity estimate (log intensity, higher = more binding, comparable within an allelic series)
ATAAAACA | 11.6 upbm affinity estimate (log intensity, higher = more binding, comparable within an allelic series)
ACAATAAA | 11.8 upbm affinity estimate (log intensity, higher = more binding, comparable within an allelic series)
ATCATAAA | 11.8 upbm affinity estimate (log intensity, higher = more binding, comparable within an allelic series)
CTATAAAA | 12.2 upbm affinity estimate (log intensity, higher = more binding, comparable within an allelic series)
CTAATAAA | 12.1 upbm affinity estimate (log intensity, higher = more binding, comparable within an allelic series)
GTTTATTA | 11.8 upbm affinity estimate (log intensity, higher = more binding, comparable within an allelic series)
CGCCACCG | 9.65 upbm affinity estimate (log intensity, higher = more binding, comparable within an allelic series)
ATTTTATG | 11.5 upbm affinity estimate (log intensity, higher = more binding, comparable within an allelic series)
GCCATAAA | 11.7 upbm affinity estimate (log intensity, higher = more binding, comparable within an allelic series)
GTCATAAA | 11.8 upbm affinity estimate (log intensity, higher = more binding, comparable within an allelic series)
TCGTAAAA | 12.2 upbm affinity estimate (log intensity, higher = more binding, comparable within an allelic series)
TCATAAAA | 11.9 upbm affinity estimate (log intensity, higher = more binding, comparable within an allelic series)
CTCGTAAA | 12.6 upbm affinity estimate (log intensity, higher = more binding, comparable within an allelic series)
CATTAAAA | 11.6 upbm affinity estimate (log intensity, higher = more binding, comparable within an allelic series)
CCATAAAA | 12 upbm affinity estimate (log intensity, higher = more binding, comparable within an allelic series)
CATAAAAG | 11.6 upbm affinity estimate (log intensity, higher = more binding, comparable within an allelic series)
ACCATAAA | 11.7 upbm affinity estimate (log intensity, higher = more binding, comparable within an allelic series)
ATAATAAA | 11.6 upbm affinity estimate (log intensity, higher = more binding, comparable within an allelic series)
CATAAAAC | 11.7 upbm affinity estimate (log intensity, higher = more binding, comparable within an allelic series)
ATTTATGA | 11.8 upbm affinity estimate (log intensity, higher = more binding, comparable within an allelic series)
TCGTTAAA | 11.7 upbm affinity estimate (log intensity, higher = more binding, comparable within an allelic series)
TAATAAAA | 12.1 upbm affinity estimate (log intensity, higher = more binding, comparable within an allelic series)
ACTATAAA | 11.8 upbm affinity estimate (log intensity, higher = more binding, comparable within an allelic series)
CATAAAAA | 11.6 upbm affinity estimate (log intensity, higher = more binding, comparable within an allelic series)

Each sequence was assayed against HOXB9 (Homo sapiens, UniProt P17482 171-250, R186Q) (assay: PBM; 200 nM protein, PBS). Details: dsDNA, one strand shown.
HOXB9, sequence (P17482 171-250 R186Q): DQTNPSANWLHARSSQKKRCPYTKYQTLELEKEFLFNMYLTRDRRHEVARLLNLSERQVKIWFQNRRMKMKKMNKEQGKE

Sequence | binding signal
ATCGTAAA | 11.4 upbm affinity estimate (log intensity, higher = more binding, comparable within an allelic series)
GTCGTAAA | 11.9 upbm affinity estimate (log intensity, higher = more binding, comparable within an allelic series)
GCTATAAA | 11.7 upbm affinity estimate (log intensity, higher = more binding, comparable within an allelic series)
CTCATAAA | 11.5 upbm affinity estimate (log intensity, higher = more binding, comparable within an allelic series)
CTATTAAA | 11.6 upbm affinity estimate (log intensity, higher = more binding, comparable within an allelic series)
ATAAAACA | 11.5 upbm affinity estimate (log intensity, higher = more binding, comparable within an allelic series)
ACAATAAA | 11.7 upbm affinity estimate (log intensity, higher = more binding, comparable within an allelic series)
ACATAAAA | 12 upbm affinity estimate (log intensity, higher = more binding, comparable within an allelic series)
ATCATAAA | 11.7 upbm affinity estimate (log intensity, higher = more binding, comparable within an allelic series)
CTATAAAA | 11.9 upbm affinity estimate (log intensity, higher = more binding, comparable within an allelic series)
CTAATAAA | 11.6 upbm affinity estimate (log intensity, higher = more binding, comparable within an allelic series)
GTTTATTA | 11.5 upbm affinity estimate (log intensity, higher = more binding, comparable within an allelic series)
CCCTCACC | 8.43 upbm affinity estimate (log intensity, higher = more binding, comparable within an allelic series)
CGCCACCG | 8.46 upbm affinity estimate (log intensity, higher = more binding, comparable within an allelic series)
AATAAAAA | 11.6 upbm affinity estimate (log intensity, higher = more binding, comparable within an allelic series)
ATTTTATG | 12.1 upbm affinity estimate (log intensity, higher = more binding, comparable within an allelic series)
GCCATAAA | 11.9 upbm affinity estimate (log intensity, higher = more binding, comparable within an allelic series)
CCTTGCAG | 8.42 upbm affinity estimate (log intensity, higher = more binding, comparable within an allelic series)
GTCATAAA | 12.2 upbm affinity estimate (log intensity, higher = more binding, comparable within an allelic series)

Sequence | binding signal
CCGCCTGC | 8.24 upbm affinity estimate (log intensity, higher = more binding, comparable within an allelic series)
GTCGTTAA | 11.3 upbm affinity estimate (log intensity, higher = more binding, comparable within an allelic series)
TCGTAAAA | 12 upbm affinity estimate (log intensity, higher = more binding, comparable within an allelic series)
TCATAAAA | 12.1 upbm affinity estimate (log intensity, higher = more binding, comparable within an allelic series)
CTCGTAAA | 11.4 upbm affinity estimate (log intensity, higher = more binding, comparable within an allelic series)
CATTAAAA | 11.7 upbm affinity estimate (log intensity, higher = more binding, comparable within an allelic series)
CCATAAAA | 12.5 upbm affinity estimate (log intensity, higher = more binding, comparable within an allelic series)
CATTAAAC | 11.6 upbm affinity estimate (log intensity, higher = more binding, comparable within an allelic series)
CATAAAAG | 11.7 upbm affinity estimate (log intensity, higher = more binding, comparable within an allelic series)
AATTTTAT | 11.6 upbm affinity estimate (log intensity, higher = more binding, comparable within an allelic series)
ACCATAAA | 11.6 upbm affinity estimate (log intensity, higher = more binding, comparable within an allelic series)
ATAATAAA | 11.5 upbm affinity estimate (log intensity, higher = more binding, comparable within an allelic series)
CATAAAAC | 12.1 upbm affinity estimate (log intensity, higher = more binding, comparable within an allelic series)
CCTAGGGC | 8.47 upbm affinity estimate (log intensity, higher = more binding, comparable within an allelic series)
ATTTATGA | 11.5 upbm affinity estimate (log intensity, higher = more binding, comparable within an allelic series)
TCGTTAAA | 11.3 upbm affinity estimate (log intensity, higher = more binding, comparable within an allelic series)
TAATAAAA | 12.2 upbm affinity estimate (log intensity, higher = more binding, comparable within an allelic series)
ACTATAAA | 11.4 upbm affinity estimate (log intensity, higher = more binding, comparable within an allelic series)
CATAAAAA | 12 upbm affinity estimate (log intensity, higher = more binding, comparable within an allelic series)
